A3A deaminase: APOBEC3A ssDNA deaminase inhibitors, primary screen, selectivity assay for APOBEC3G inhibitor project, biochemical, FAM/TAMRA oligo cleavage fluorescence; inhibition, % at 20 µM; hit rate 0.41% among 330,000; DNA dC->dU-editing enzyme APOBEC-3A (Homo sapiens), P31941; recombinant A3A, FAM/TAMRA ssDNA deamination fluorescence;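 active means at least 40% inhibition at 20 µM here, with at most 30% in a related deaminase screen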;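 further: plate controls were A3A with DMSO for no effect and wells lacking A3A enzyme for full effect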
aDG glyco act: activators of alpha-DG glycosylation, primary screen, uHTS, Pro5-aDG cells, AlphaScreen; alpha-DG glycosylation AlphaScreen (IIH6); 0% Pro5, 100% B10-LARGE cell signal; activation, % at 10 µM; hit rate 0.22% among 360,000;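 active means activation of at least 8% versus controls, or a plate z-score of at least 8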;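 further: Pro5 are CHO cells carrying HIG-tagged alpha-DG that lacks glycosylation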
APOBEC3G inh: APOBEC3G DNA deaminase inhibitors, primary screen, biochemical, fluorescence, single-stranded DNA substrate, uHTS; DNA dC->dU-editing enzyme APOBEC-3G (Homo sapiens), Q9HC16; recombinant A3G, ssDNA deamination FAM/TAMRA fluorescence; inhibition, % at 20 µM; hit rate 0.28% among 330,000;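 active means inhibition of at least 40% at 20 µM, with no more than 30% in the related APOBEC3A deaminase screen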;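 further: plate controls were DMSO wells with A3G for no effect and wells lacking A3G enzyme for full effect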
rCAG RNA binder: binders of r(CAG) RNA repeats, primary screen, biochemical, fluorescence; r(CAG) RNA repeat, TO-PRO-1 dye displacement fluorescence; inhibition, % at 3 µM; hit rate 1.3% among 370,000;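 active means inhibition above the plate cutoff, the mean of all test compounds on that plate plus 3 SD, cut at about 35% in these data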;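 further: 0% = DMSO alone and 100% = 100 µM mitoxantrone as full dye displacement; higher means more dye released from RNA so lower well fluorescence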
PHOSPHO1 inh: PubChem AID 1565; Phosphoethanolamine/phosphocholine phosphatase (Homo sapiens), Q8TCT1; recombinant PHOSPHO1, absorbance phosphatase assay; inhibition, % at 13.3 µM; hit rate 1.1% among 290,000; in the data active means inhibition above about 60%
Target sequence (Q8TCT1 whole entry, looked up): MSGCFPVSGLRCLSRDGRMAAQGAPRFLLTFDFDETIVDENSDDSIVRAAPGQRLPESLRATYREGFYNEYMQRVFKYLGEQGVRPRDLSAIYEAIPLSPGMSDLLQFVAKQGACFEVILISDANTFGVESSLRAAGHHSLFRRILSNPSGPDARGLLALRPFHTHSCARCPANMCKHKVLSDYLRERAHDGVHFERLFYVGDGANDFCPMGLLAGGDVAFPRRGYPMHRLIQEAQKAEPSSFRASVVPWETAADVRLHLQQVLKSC
ALR H2O2 inh: inhibitors of human ALR sulfhydryl oxidase, primary screen, biochemical, H2O2 detection, HRP-luminol luminescence, single point | purified ALR, DTT oxidation | inhibition, % (no concentration beside the values) | hit rate 3.8% among 290,000;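 active means mean replicate inhibition above about 79%, with every replicate also reaching it, limit read from the data; inconclusive means only one of the two criteria met; inactive means mean below limit and not every replicate reaching it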
Target sequence (P55789 whole entry, looked up): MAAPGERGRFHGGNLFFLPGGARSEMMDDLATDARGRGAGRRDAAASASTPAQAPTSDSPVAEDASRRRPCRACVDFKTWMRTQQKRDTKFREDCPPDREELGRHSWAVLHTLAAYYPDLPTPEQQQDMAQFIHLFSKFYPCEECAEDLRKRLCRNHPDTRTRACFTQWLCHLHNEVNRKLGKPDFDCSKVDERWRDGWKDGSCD
Starred values were filed as active, the others as inactive; ? = inconclusive; · = no result shown. A selection: hits, their analogues and other compounds. The true share with any hit is near 5.4%.

SMILES | A3A deaminase | aDG glyco act | APOBEC3G inh | rCAG RNA binder | PHOSPHO1 inh | ALR H2O2 inh
Cc1ccc(-n2nnc(-c3nccs3)n2)cc1 | 2 | 1 | -5 | 1 | 26 | ·
Cc1ccc(-n2c(SCC(=O)Nc3cccc4ccccc34)nnc2-c2cnccn2)cc1 | · | · | · | 3 | · | ·
FC(F)(F)c1ccccc1Cn1ccc2ccc(-c3ccc4ccn(Cc5ccccc5)c4c3)cc21 | · | · | · | 15 | · | ·
COc1cccc(N2CCN(C(=O)c3cc(C)oc3C)CC2)c1 | -5 | 0 | -8 | 8 | · | 90*
N#CC1=C(N)Oc2cc(N)ccc2C1C1CC=CCC1 (configuration not stated) | 0 | 0 | 1 | 14 | 16 | 93*
NC(=O)c1cc(N)ccc1N1CCCCC1 | -4 | 0 | -5 | -1 | 6 | 99*
COC(=O)CSc1nc(SCc2ccccc2Cl)nc2c1CCCC2 | 2 | 0 | 4 | 2 | 0 | -3
N#Cc1c(Sc2ncc(C(F)(F)F)cc2Cl)nsc1C/C=N\OCc1c(F)cccc1Cl | 1 | 0 | -6 | 18 | 79* | -3
CCOc1cccc(C(=O)Nc2nnc(-c3ccco3)s2)c1 | -1 | 0 | -5 | 9 | 76* | ·
CCN(CCCNC(=O)CNC(=O)Cn1cnc2ccccc2c1=O)c1cccc(C)c1 | -5 | 0 | 5 | -6 | -6 | ·
O=C(O)c1ccc(N2CCOCC2)c(N2C(=O)C3C4C=CC(C4)C3C2=O)c1 (configuration not stated) | 2 | 0 | 1 | 1 | 62* | -5
CCOc1ccccc1Nc1nc(-c2sc(NC(=O)c3cccc(Cl)c3)nc2C)cs1 | 0 | 0 | 9 | 22 | 53 | -5
O=Cc1ccc(O)cc1O | -4 | 0 | -8 | -2 | 8 | -18
O=C(C(=O)N1CCC(CNC(=O)C2COc3ccccc3O2)CC1)c1cc2ccccc2o1 (configuration not stated) | · | · | · | 4 | · | ·
Oc1ccc(/C=N/Nc2ccc(C(F)(F)F)cn2)cc1 | -1 | 0 | -10 | 5 | -21 | 97*
O=C(Nc1ccccc1O)N1c2ccccc2Sc2ccccc21 | -9 | 0 | -4 | 9 | 29 | 84*
Cc1ccc(-c2nc(C3CCCN(S(=O)(=O)c4cccs4)C3)no2)cc1 (configuration not stated) | · | · | · | 3 | · | ·
COC(=O)c1sccc1NS(=O)(=O)c1ccccc1 | -2 | 0 | -3 | -1 | 33 | -9
O=C(CSc1nc2ccccc2[nH]1)N1CCN(c2ccccc2)CC1 | 3 | 0 | 5 | -4 | 25 | 99*
COc1ccc(N2CCN(C(=O)CCCCn3c(=O)[nH]c4ccsc4c3=O)CC2)cc1 | 0 | 0 | -7 | 0 | 28 | 83*
CCc1ccc(CNc2ccc(N3CCN(C(C)=O)CC3)cc2)cc1 | -1 | 0 | 0 | -1 | -25 | 99*
Cc1onc(-c2c(F)cccc2Cl)c1-c1ncc(-c2ccc(Cl)cc2)o1 | · | · | · | 1 | · | ·
O=C(NC1CCCCC1)C(c1ccccc1)N1CCc2ccccc21 (configuration not stated) | -3 | 0 | -1 | 2 | 0 | 98*
O=C(/C=C/c1ccco1)NC(=S)Nc1cccc(C(=O)O)c1 | 84 | 0 | 53 | 24 | 36 | 96*
CC(C)CSc1nnc(N)s1 | -3 | 0 | -3 | -1 | -3 | -6
SMILES | A3A deaminase | aDG glyco act | APOBEC3G inh | rCAG RNA binder | PHOSPHO1 inh | ALR H2O2 inh
O=C(CSc1nnc(CNC(=O)c2ccccc2)o1)Nc1ccc2c(c1)OCO2 | 0 | 0 | -3 | 2 | 28 | 14
c1ccc(CCNc2ncnc3ccccc23)cc1 | -3 | 8.7* | -4 | 1 | 30 | ·
CC1CCCCC1NC(=O)Cn1ncc2ccccc21 (configuration not stated) | 1 | 0 | -4 | 2 | 14 | 97*
COC(=O)c1ccccc1S(=O)(=O)NC(=O)[C@H]1O[C@@H](n2ccc(=O)[nH]c2=O)[C@H](O)[C@@H]1O | · | · | · | 1 | · | ·
CCC(C)Sc1nnc(Cc2cc(=O)[nH]c(=O)[nH]2)n1-c1ccc(F)cc1 (configuration not stated) | -3 | 0 | -6 | 2 | 36 | 98*
NC(N)=NCC(O)CN(c1ccccc1)c1ccccc1 (configuration not stated) | -4 | 0 | -11 | 12 | 12 | 99*
COC(=O)[C@]12C[C@H](CC(=O)NCCCN3CCCC3=O)C(=O)N(Cc3ccccc3)C1=C[C@H](C(C)(C)C)O[C@@H]2C | · | · | · | -1 | · | ·
O=C(CSc1nc2ncc(Br)cc2[nH]1)c1ccc([N+](=O)[O-])cc1 | -2 | 0 | -3 | 11 | -18 | ?
O=C(NCCc1ccccc1)OCc1cn(-c2cccc(C(F)(F)F)c2)nn1 | · | · | · | -1 | · | ·
O=C(C[C@@H]1CC[C@H](NC(=O)c2ccc3c(c2)OCO3)[C@@H](CO)O1)NCc1ccc(F)cc1 | · | 0 | · | -1 | · | ·
CC(=O)Nc1ccc(NC(=O)CSc2nc(=O)n(Cc3cccnc3)c3c2CCC3)cc1 | · | 0 | · | 1 | · | ·
CCCCNC(=S)Nc1ccc(SC(F)F)cc1 | -2 | 0 | -2 | 1 | -25 | 98*
Cc1ccc(C(=O)NCc2ccccn2)cc1Cl | -2 | 0 | -3 | 0 | 60* | -17
O=C(CN1C(=O)CCSc2ccccc21)Nc1ccc(Cl)cc1 | · | · | · | 2 | · | ·
COc1cc(/C=N/NC(=O)C(Cc2c[nH]c3ccccc23)NC(=O)OCC(C)C)cc([N+](=O)[O-])c1OCc1ccccc1 (configuration not stated) | 0 | 0 | -8 | 6 | 25 | -15
C/C(=N\Nc1nc2ccccc2[nH]1)c1ccc(C)o1 | 4 | 0 | -1 | 2 | -3 | 99*
NNC(=O)/C=C/c1ccc(Cl)cc1Cl | -1 | 0 | -3 | 7 | 42 | 98*
O=C(Nc1ccc2c(c1)OCO2)NC1CCCCN(Cc2cccc(Cl)c2)C1=O (configuration not stated) | · | · | · | 4 | · | ·
Cc1nc2ccc(S(=O)(=O)NCC(=O)N(C)Cc3ccccc3Cl)cc2s1 | · | · | · | 0 | · | ·
CCC(C)C(=O)Nc1nc(C)c(-c2csc(Nc3cc(OC)ccc3OC)n2)s1 (configuration not stated) | -1 | 1 | -6 | 22 | 62* | -15
CCCCNc1c(-c2ccc(-c3ccc(C(C)=O)cc3)c(OC)c2)nc2cnccn12 | -3 | 2 | -13 | · | · | ·
COC(=O)[C@]12C[C@H](CC(=O)N3CCN(C(=O)C4CC4)CC3)C(=O)N(Cc3ccco3)C1=C[C@H](COCc1ccccc1)O[C@@H]2C | · | · | · | 4 | · | ·
